# High-throughput results (PubChem)
# Pf growth 48h: P. falciparum growth inhibition at 48 hours (one generation). Potency, µM (series often up to 28.7 µM), inactives show at the highest dose activity change, negative = inhibition, most hits filed as inhibitors. P. falciparum luciferase growth in erythrocytes, 48 h. hit rate 5.9% among 310,000; further: potency means the concentration at half of the fitted maximal effect; on the % scale 0 is the no-effect control and ±100 the full control effect
#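 Here the parasites carry a stable luciferase gene and grow inside erythrocytes in Albumax-based RPMI medium with compound for one erythrocytic cycle. Activity is scored as loss of luminescent signal.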
# Shiga inhibitor: blocks Shiga toxin action in Vero cells; hit rate 9.2% among 290,000; Vero cells, Shiga toxin protein synthesis inhibition reporter; AID 2315; inhibition, % at 38.7 µM; in the data active means inhibition mostly above about 28%, no sharp cut-off; inactive means mostly below about 43%; further: 0% is about no effect
# Cycloheximide cs: affects cycloheximide protein synthesis inhibition readout, counter-screen; cell reporter, cycloheximide protein synthesis inhibition counterscreen; max response, %; hit rate 12% among 300,000; AID 2314; in the data active means max response mostly above about 13%, no sharp cut-off; inactive means mostly below about 14%; further: read at 38.3 µM for the half of the compounds with a filed dose; 0% is about no effect
# HCMV inh: blocks human cytomegalovirus replication | HFF cells, HCMV-luciferase reporter, 72 h; stronger effect = lower value | activity change, negative = inhibition, % at 57.5 µM | hit rate 4.5% among 410,000 | AID 1259415; in the data active means activity change below about -60%; inconclusive means no clear call, values can overlap the other calls; inactive means above about -39%; further: on the % scale 0 is the no-effect control and ±100 the full control effect
#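 Compounds were evaluated in HFFs infected with an HCMV luciferase reporter virus (MOI 1 PFU/cell). Luciferase in lysates collected 72 h post infection served as the replication measure.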
# Pf growth 96h: P. falciparum growth inhibition at 96 hours; P. falciparum luciferase reporter growth, 96 h; Potency, µM (doses to about 28.7 µM), for the others: top-dose activity change, negative = inhibition, hits mostly inhibitors; hit rate 6.9% among 320,000; AID 504834; further: potency means the concentration at half of the fitted maximal effect; on the % scale 0 is the no-effect control and ±100 the full control effect
#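 Infected RBCs, 2% Hct / 0.05% parasitemia final; luciferase-reporter P. falciparum; cpd 96 h, 37 C, 5% CO2; luciferase detection reagent; luminescence.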
# * marks the source's active call; other numbers are inactive results; i = inactive; ? = inconclusive; · = not tested or not shown. Shown are actives, neighbours in structure and some others; about 20% of the full set was active somewhere. Unless noted, the call rests on the fitted dose curve; in most records, active means well fitted inhibition curve with a large enough effect; inconclusive means small, poorly fitted or top-dose-only effect, or another doubt; inactive means no such curve, though single readings can be large or run the other way.
SMILES,Pf growth 48h,Shiga inhibitor,Cycloheximide cs,HCMV inh,Pf growth 96h
COc1cc(OC)c(C(=O)NCc2cccnc2)cc1OC,10%,23,13,2,-15%
CC(C)CN1C(=O)C(=O)N(CC(=O)N(C)CC(=O)Nc2ccc(Cl)c(C(F)(F)F)c2)C1=O,16%,·,·,0,27%
COc1ccc(Br)c(OC)c1C(=O)NC(=O)Nc1nc(C)cc(C)n1,-7%,-10,-3,118,-1%
Cc1cccc(Nc2c([N+](=O)[O-])c(=O)n(C)c3ccccc23)c1,15µM*,-2,-1,10,10µM*
O=[N+]([O-])c1cccc(/C=N/n2cnnc2)c1,45%,8,-3,-2,115%
C/C(Cc1ccccc1)=N\NC(=O)CNC(=O)Cc1ccc(Cl)cc1,7%,8,-2,8,32%
O=C(NCCC1=CCCCC1)c1c(O)nc2ccccn2c1=O,?,-2,15,?,33%
Cc1[nH]c2ccccc2c1N=Nc1ccc(F)cc1,20%,45,19*,-31,53%
C#CCOCCOCCOCCNc1nc(N2CCN(C(=O)Cn3cc(CC(C)O)nn3)CC2)nc(N2CCN(C(=O)[C@H]([C@@H](C)CC)n3cc(CCCN=C(N)N)nn3)CC2)n1 (stereo partly drawn),-20%,-12,-6,107,4.7µM*
Cc1ccc(SCCNC(=O)c2ccc(C)c(S(=O)(=O)Nc3cccc(C)c3)c2)cc1,?,-13,-3,-70*,?
Cc1ccc2c(=O)cc(C(=O)NCc3ccccc3)oc2c1C,15%,-6,-1,?,25%
Nc1nccc(/C=C/c2c(F)cccc2Cl)n1,39%,68*,28*,-68*,44%
O=C(Cc1ccc(S(=O)(=O)N2CCCCC2)s1)Nc1ccc(F)cc1F,-26%,10,-2,-7,13µM*
Cc1ccc(OCC(=O)Nc2cc(-c3cccc(C)c3)nn2-c2ccccc2)cc1,·,·,·,88,·
Cc1ccc(C)c(CN2C(=O)c3ccccc3Sc3ccc(C(=O)N4CCC5(CC4)OCCO5)cc32)c1,·,·,·,-72*,·
CC1Cc2cc(S(=O)(=O)NCc3ccccc3)ccc2N1C(=O)C1CCC1 (stereo not drawn),-5%,8,-2,-11,?
COc1ccc(-c2c(C)nn3c(-c4ccccc4)cc(C)nc23)cc1OC,·,·,·,-17,·
C/C(=N\NC(=O)c1cccc(Br)c1)c1ccc(Br)cc1,40%,54*,33*,-27,66%
CCOc1ccc(-c2nc(C#N)c(NC3CC3)o2)cc1,64%,117*,42*,·,0%
Nc1ccc2nc(-c3ccccc3)sc2c1,135%,25,9,-32,0%
CC(=O)Oc1ccccc1C(=O)Oc1ccc(/C=N/n2cnnc2)cc1,12%,15,2,-4,8.3µM*
Fc1ccccc1N1CCN(c2ncnc3c2nc2n3CCCC2)CC1,·,·,·,-63*,·
CC(=O)Nc1sc(N/N=C\c2cccc(Cl)c2)nc1-c1cccs1,?,9,19*,69,?
N#Cc1ccsc1NC(=O)CN1CCN(S(=O)(=O)c2ccc3ccccc3c2)CC1,?,-3,-5,65,0%
Cc1cc(N2Cc3ccccc3C2)ccc1C=O,-26%,70*,19*,143,?
SMILES,Pf growth 48h,Shiga inhibitor,Cycloheximide cs,HCMV inh,Pf growth 96h
Cc1cc(=O)n(C(C)C(=O)N2CCCc3ccccc32)c2c1c(C)nn2-c1ccccc1 (stereo not drawn),·,·,·,7,·
CC1CCCN(C2(O)C(=O)Nc3c(C(F)(F)F)cccc32)C1 (stereo not drawn),4.1µM*,24,9.4*,0,-13%
COCCCn1c(SCC(=O)NC2CCCCC2)nnc1-c1ccco1,10%,1,-4,-18,2.3µM*
COc1ccccc1OCCSc1nc2ccccc2n1CC(=O)N1CCOCC1,·,·,·,26,·
CCN1CCN(Cc2coc3ccc(C)cc3c2=O)CC1,30%,38*,27*,36,·
Cc1cccc(/C=C/C(=O)c2ccc([N+](=O)[O-])o2)c1,?,·,·,-103*,-1%
O=C(c1ccco1)N1N=C(c2ccco2)CC1c1ccc(Cl)cc1Cl (stereo not drawn),8.3µM*,·,·,-37,4.1µM*
C/C(=N/NC(=O)c1ccc(C)s1)c1cccc(NC(=O)c2ccoc2C)c1,5%,37,32*,22,-10%
CCC(=O)C1=C(c2ccccc2)N(C(=O)CC)n2c(nnc2-c2ccccc2)S1,·,·,·,-20,·
